From ChEMBL document CHEMBL4513216, “Probing the Open Global Health Chemical Diversity Library for Multistage-Active Starting Points for Next-Generation Antimalarials” (ACS Infect Dis, 2020) come the findings set out here.

Screen size: about 69,000 compounds; about 8,600 (12%) showed an effect of 50% or more. For the sample, strong results were picked, then their nearest neighbours and some compounds at random.

This assay deals with Plasmodium berghei. The assay can be described thus: Screen against P. berghei liver stage (PbLuc), transformed with Luciferase, at 10uM. The format is functional, HepG2. Particulars: tested at 10 uM.
As for `CCNC(=O)C1CCN(c2cc(CC)nc3ccnn23)C1` (stereo not given), the INHIBITION is given as 52.2%. The same measure for `CC(C)N(C)Cc1cn2c(n1)CN(C(=O)c1ccc[nH]1)CC2`: 63.7%. With `CN1CCCC(c2cccc(-c3cccc(Cl)c3)n2)C1` (stereo not given), the INHIBITION is 64.7%. The same measure for `c1cnc(N2C[C@H]3CCN(CCN4CCCC4)C[C@H]3C2)cn1`: 57.5%; for `O=C(Nc1ccc(CCN2CCSCC2)cc1)NC1CC1`: 1.79%. The same measure for `CC(NC(=O)NCCCn1cncn1)c1ccccc1F` (stereo not given): 11.9%. As to `O=c1[nH]c2cc3c(cc2cc1CN1CCCC1c1ccccn1)OCO3` (stereo not given), the INHIBITION was determined as 6.94%. `COc1cc(CNCc2ccnc(N3CCOCC3)c2)cc(OC)c1`: the INHIBITION is 19.2%. The same measure for `CC(C)c1nc(CN2CCOC(Cn3cncn3)C2)no1` (stereo not given): -15.5%. With `CC(C)(C)c1coc([C@@H]2COCCN2Cc2ncc[nH]2)n1`, the INHIBITION is reported as 20.9%. Under `COc1ccc(-n2ccc(C(=O)N3CCN(C)CC3C)n2)cc1` (stereo not given) stands 20.9%; under `Cc1[nH]ccc1C(=O)NC1CCC(N2C(=O)CCC2=O)CC1` (stereo not given), -86.5%; under `O=C1NCCCc2[nH]c(C3CCN(C(=O)C4CC4)CC3)nc21`, 10.4%. As to `N#Cc1ccc(CN2CCCC2Cn2cccn2)c(F)c1` (stereo not given), the INHIBITION is 25.6%. The same measure for `O=C(CN1CCCC1Cn1cncn1)NCCc1c(F)cccc1F` (stereo not given): 57.2%; for `CCc1ncc(CN(C)C2CCN(C(C)C)CC2)cn1`: -27.1%; for `CCOc1ccccc1CNS(=O)(=O)c1ccc2c(c1)CCCC(=O)N2`: 19.4%. `CC(C)c1noc(-c2ccc(NCCCN3CCCC(O)C3)nc2)n1` (stereo not given): the INHIBITION is on record as 53%. Under `Cc1ccc(C(=O)N2CCO[C@H]3[C@H](OCCN(C)C)CC[C@@H]32)cn1` stands -9.26%; under `COc1cc(CNC(=O)COC2CCCCC2)ccc1O`, 26.5%; under `CCOc1cccc(CNC(=O)CN2CCC3(CCOC3)C2)c1` (stereo not given), 61.9%. Consider `COc1ccc(-n2nnc(C(=O)O)c2-c2ccccn2)cc1`, for which the INHIBITION is reported as 32.2%. As for `N#Cc1ccccc1CN1CCCC(c2nccn2CC2CC2)C1` (stereo not given), the INHIBITION was determined as 33.4%.

As to `CCn1nnc(NCc2ccc(-c3ccc(Br)cc3)o2)n1`, the INHIBITION was found to be 12.3%. Under `O=C(c1ccccn1)N1CCc2ncnc(N3CCOCC3)c2CC1` stands -64.5%. Under `COCCN1CCC(CN(CC2CCCO2)C(=O)Cc2cccs2)CC1` (stereo not given) stands 4.35%; under `CC(C)c1nnc2n1CCN(C(C)c1nnc(-c3cccs3)o1)C2` (stereo not given), 21.1%; under `O=C(CCSc1ccccc1)NCC1CCN(Cc2ccsc2)CC1`, 27.6%. The same measure for `O=C(CN1CCCCCC1)NCc1ccc2[nH]c(=O)[nH]c2c1`: -20.1%; for `Fc1ccc(N2CCN(CCCc3cn[nH]c3)CC2)cc1`: 31.6%; for `C[C@@H]1C(=O)NC[C@H]2CN(Cc3ccsc3)C[C@H]21`: 27.4%.

Regarding `Cc1ccccc1CN1CCCC1c1cncc(Nc2nncs2)n1` (stereo not given), the INHIBITION is given as 22%. As for `CCc1nnc(Nc2cccc(C3CCN(c4cnccn4)CC3)n2)s1`, the INHIBITION is 36.4%. Turning to `CCC(=O)Nc1cccc(OCC(=O)N[C@@H]2C[C@@H]3CC[C@H]2C3)c1`, the INHIBITION was -23.4%. The same measure for `COc1ccc(OC)c(C2CCN(Cc3nc(C)n4ccccc34)C2)c1` (stereo not given): 45.8%; for `CCOC(=O)C1CCN(C(=O)c2cc(Br)ccc2-n2cnnn2)CC1`: 17.6%; for `Nc1cc(CC2COc3ccccc3C2)ccn1` (stereo not given): 57.9%. Turning to `CS(=O)(=O)N[C@@H]1CCN(Cc2cccnc2)[C@H]1Cc1ccccc1`, the INHIBITION is listed as 52%. Under `CCOC(=O)NCCC(=O)NCc1ccnc(Oc2ccc(F)cc2)c1` stands 21.5%; under `c1cncc(N2CCCC3(CCN(CC4CCCO4)CC3)C2)c1` (stereo not given), 3.58%; under `O=c1c(NCc2ccco2)c(NCC(O)CN2CCOCC2)c1=O` (stereo not given), 48.9%. The same measure for `N#Cc1cccc(OCc2ccoc2C(=O)N2CCCCCC2)c1`: 5.91%; for `O=C(O)c1ccnc(-c2ccnc(N3CCC(F)(F)CC3)n2)c1`: 30.3%. Under `CC(C)(C)NC(=O)CNC(=O)Nc1cc(-c2ccccc2)ns1` stands 26%; under `c1cnc(N2CCO[C@H]3CN(Cc4csnn4)C[C@H]32)nc1`, 42.7%.

Consider `O=S(=O)(Nc1c(F)cccc1N1CCCC1)c1cncc(F)c1`, for which the INHIBITION is listed as 27.6%. The same measure for `CCCNC(=O)C[S+]([O-])Cc1csc(C2CCCCC2)n1` (stereo not given): 23%; for `Cc1cnn(CC2CN(Cc3nnc(C(C)C)o3)CCO2)c1` (stereo not given): 30.6%; for `O=C(COCc1ccccc1)N1CCCC(OCc2cccnc2)C1` (stereo not given): 0.348%. Under `Cc1cccc(CN2CCc3c(COCC(=O)N(C)C)nn(C)c3C2)n1` stands 76.2%; under `Cc1nn(C)c2ncnc(N(C)CC3CCN(CC(C)C)C3)c12` (stereo not given), 36.3%; under `Cc1cccc(C(=O)Nc2c(C(N)=O)n[nH]c2C)c1C`, -41.9%. Under `Cc1csc(NC(=O)Cn2nc(C)ccc2=O)n1` stands 37.8%; under `Cc1cccc2c1NC1(CCOCC1)NC2=O`, 48%.

As for `O=C(NCc1cccs1)C1CNCC12CCOCC2` (stereo not given), the INHIBITION turned out to be -30.1%.

Turning to `CN(C)C(=O)CN1C[C@H]2CCN(c3ncccn3)CC[C@H]2S1(=O)=O`, the INHIBITION is on record as -85.3%. As to `COCC(O)CN1CCC(=O)N(CC2CC2)Cc2ccccc21` (stereo not given), the INHIBITION was 21.5%. The same measure for `Cc1ncsc1CN1C[C@@H](OCC(=O)N(C)C)[C@H]2OCCC[C@H]21`: -31.3%; for `COc1ccnc(N2CCC(=O)N(CC3CC3)C(C(C)C)C2)n1` (stereo not given): 50.3%; for `CN(CCc1ccccc1)Cc1c(C2CC2)[nH]c2ncccc12`: 14.185%. With `COC(=O)c1ccnn1COc1ccc(Cl)cc1`, the INHIBITION is 16%. Under `CCn1ccnc1CN1CCCC1c1c(C)nn(C)c1OC` (stereo not given) stands 65.4%; under `CCCOC1CCCN(c2nc(CC)nc3c2cnn3C)C1` (stereo not given), 7.77%; under `COC(=O)c1cc(C)nc(N2CCN(Cc3cc(C(C)C)no3)CC2)n1`, 23.1%. As for `CCCc1cc(C(=O)N(Cc2cccnc2)Cc2cccnc2)[nH]n1`, the INHIBITION is 6.28%. Under `COCC(=O)N1CCCn2c(CN3CCOCC3)nnc2C1` stands -2.46%. For the compound `Cc1cnc(Nc2nccnc2C2CCN(C)CC2)s1`, the INHIBITION was found to be 7.39%. The same measure for `O=C(CN1CC(n2cccn2)C1)NCCCN1CCCC1=O`: 28.8%; for `CN(C)c1ncccc1CNS(=O)(=O)c1cc(F)ccc1F`: -27.8%. The same measure for `Cc1ccc(CN(Cc2ccncc2)C2CC(C)(C)NC(C)(C)C2)o1`: 7.05%; for `Cc1cc2c(=O)n3c(nc2s1)CCN(C(=O)c1ccnn1C(C)C)CC3`: 11.1%; for `CC(NC(=O)CNCCn1cccn1)c1ccc2c(c1)OCCO2` (stereo not given): 24.8%. The same measure for `Cc1cccc(C2CCN(S(=O)(=O)c3cn(C)cn3)CC2)n1`: -41.8%; for `CN(CC(=O)NC(Cc1ccsc1)c1cccnc1)Cc1cccnc1` (stereo not given): 64.6%.

`CC(=O)N1CCC(c2nnc3ccc(C(=O)NCCN(C)C)cn23)C1` (stereo not given): the INHIBITION is on record as 59.3%. Under `CC(O)CN1CCN(C(=O)c2cn(-c3ccccc3Cl)nn2)CC1` (stereo not given) stands -9.67%; under `CN1[C@@H](c2ccccc2)[C@@H](C(=O)NCc2ccccn2)C[C@@]1(C)C(=O)O`, 60.1%. The same measure for `O=C1N(Cc2cccc(F)c2)CCC12CCN(c1ccccn1)CC2`: -15.9%; for `CN(C)C(=O)C1CCN(C(=O)c2c[nH]c3cc(Cl)ccc23)CC1`: -32.2%; for `COc1ccc(-c2cc(C3CCNCC3)ccn2)cc1`: 23.9%. Under `CC(C)(C)n1cc(NCc2cscn2)cn1` stands 29.4%; under `CNC(=O)Cc1coc(-c2ccc(F)cc2)n1`, 48.1%; under `CCN1CCC2(C1)CN(S(=O)(=O)c1cn(C)cn1)C2`, 65.7%.

Regarding `COCC(=O)N1CCC2(CC1)COCCN2Cc1ccc(F)cc1`, the INHIBITION amounted to 26.4%. Take `CN(Cc1cc[nH]n1)C(=O)c1cccc(CCC(C)(C)O)c1`: the INHIBITION is reported as 34.1%. On to `Cc1ccc(CN2CCC3(C2)C(=O)N(CC2CC2)c2ccccc23)s1` (stereo not given), for which the INHIBITION is recorded as 55%. As for `CCNc1cc2c(nn1)CCN(C(=O)c1cccc(CSC)c1)C2`, the INHIBITION is listed as 37.3%. The same measure for `CC(C)c1noc(OCC(=O)N(C)C(C)C)n1`: -13.6%. Regarding `Cc1cc(N2CCCCC2)c(C#N)c(C)n1`, the INHIBITION is listed as 25.2%. The same measure for `CCN(Cc1ccc(F)cc1Cl)C1CCS(=O)(=O)C1` (stereo not given): 21.6%. Under `Cc1nnc2n1CC(CNc1cnc3ccccc3n1)CC2` (stereo not given) stands 60.1%; under `COc1ncc(NC(=O)Nc2cc(C)ccc2OC)cn1`, 42.6%. Under `O=C(NC1CC1)c1ccnc(N2CCOC(c3ccc(Cl)c(Cl)c3)C2)c1` (stereo not given) stands 86.6%. `N#Cc1ccc(CNC2CCN(CCc3ccncc3)CC2)cc1`: the INHIBITION turned out to be 51.1%. Under `CC(C)NC(=O)N1CCc2c(CNc3ncccn3)cncc2C1` stands -41.4%. In the case of `Cc1ccnc(NC(=O)c2ccc(-n3ncc(C#N)c3N)cc2)c1`, the INHIBITION is listed as 68.8%. Regarding `Cc1noc(C)c1CN1C[C@H]2CN(Cc3cccc(F)c3)C[C@H]2C1`, the INHIBITION was found to be 41.2%.

Regarding `CCNc1ccnc(NCc2cn3nc(C)sc3n2)n1`, the INHIBITION is reported as -49.3%. Under `CC(C)CO[C@H]1CN(S(=O)(=O)c2cn(C)cn2)[C@@H]2CCCO[C@H]12` stands 53.9%. The same measure for `COCCN(CC(C)C)C(=O)c1cccc(Nc2cnccn2)c1`: 46.6%. In the case of `CN(C)C(=O)N1CCC(c2nc3ccc(-c4ccccc4)cn3n2)CC1`, the INHIBITION was determined as 65.3%. The same measure for `CCN(C)CC1CCN(C(=O)Nc2ccc(C)cc2)C1` (stereo not given): -45.4%. Under `CC(=O)NCC[C@H]1CC(C)(C)Oc2ccccc21` stands 18.9%; under `Cc1ccc(CN2CCC3(CC2)C(=O)N(CC(C)C)CCN3C)s1`, -31.9%. Under `CS(=O)(=O)N1CCCC12CCCN(C(=O)c1ccncc1)C2` (stereo not given) stands 10.7%.
